In one assay the test system is PPARg:RXRa DBDmut IVT, anti-RXR (DBD mutation: RXRa K156A/R161A, NR concentration 270 nM, RXRa partner concentration 90 nM). The experiment in a line: PBM binding z-score (relative to random genomic background probes); higher = stronger binding; sequences stand for … in GC…GCGATTGACAGCGTAGAATGAAGG
Put shortly:
(§1)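 Random background probes are the reference for binding z-scores. These scores derive from regression-normalized fluorescence on custom Agilent 4×180K protein-binding microarrays incubated 1 h with ligand-free nuclear receptor dimers. Binding was detected with antibodies against each partner (one per run).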
Take CCTCCTAGGTCATGGTCAGCTAATCTACAGTATG: the PBM binding z-score was found to be 3.36.
Still for that read-out and setting: the result for CCAGACAGGTGAAAGGTAACACAGTCTGGTACGC reads 2.09; that for AGAACGAGGGCAATGAGTTGATAGCGCGGGTGGC, 3.57; that for ATATGTAGGTTATCGGGTCAATCAGTTTGCGCAT, 7.94.
For the sequence ACAGACAGATGAGTGAAGGTAACTCAGCTGGACG, the PBM binding z-score was -0.101.
On the same count and under the same terms, next, GCAGACAGGTGAAAAGCAGGTAACTCAGGGTGGC: 0.172; TCGAGTAGGTTACCAAGGGGGCATTCAGCTTTCT: 3.32.
As to GCGACTGGGGCAAAGCAGGTTACCAAAAGGTTGG, the PBM binding z-score is 4.78.
The same measure, in the same setting: the result for ATATGTAGGTTACATCCAGGTCATTCAGGCTATG reads 7.73; that for CCTACTGGGCCAAATGTCATTGATTCCAATGCTC, 4.77; that for ACTGTTAGTTGACTTAGGGCAACCGATACGACGC, 0.0464.
Still for that read-out and setting: next, ATCTAAAGGTCGAGGTGAGTATAGAGAAAGGGAA: 0.937.
Still for that read-out and setting: the result for CCTAGTTGGTCAAGGGCACACACGCTATAGGTAC reads 1.1.
On to TCTTGTAGATCAACAGGAGGCTAAGAAAGATCGA, for which the PBM binding z-score was 1.2.
Same read-out and setting: next, TCATATAGGTAAACAGGTGAAAATCCGTAAGTTA: 4.38.
Still for that read-out and setting: next, CGTCCAAGGTCTATGCTAGGTCAGTGAAAGCATT: 0.0727.
On the same count and under the same terms, next, CGTCCAAGGTCAAGGTCAGTGGAAGAGACTCGAA: 3.54; AGAATGAGGTTATTAAGTTCAGGGAATTGCGGTC: 2.87; CCTTACGGGTCACTCCAGGTAATAGCATCGGAGT: 2.28.
Take ATCGAAAGGACGACGAGGTGAGTATACACCGTTT: the PBM binding z-score is -0.481.
CGTCCAAGGTCATAGGAGGTCAGTGAAGACAGAT returned a PBM binding z-score of 3.11.
On the same count and under the same terms, the result for GATACAGGGTCAAGGCCAGAGAACGCGTATTGAT reads 2.63.
The same measure, in the same setting: next, TCTATTAGTTGAAAGGCAACCGACGAGTCCGTTT: 2.63.
Still for that read-out and setting: next, CCGACTGGGGCAAAGGTTACCATCCTCAGTACGA: 4.64.
Turning to TCTTGTAGATCAAGCAGGATAAGAAAGCCTGAGT, the PBM binding z-score is 1.53.
Still for that read-out and setting: the result for AGACCGAGGGCACGCTGAGTTGATAGCAGAGTAG reads 1.14; that for TCTAGTTGGTCACCGAGGTCACACACGACGGGTA, 2.51.
Take CGTGCAAGGTCAGCAGGTCAGTGAAAGCGACGTG: the PBM binding z-score came out at 3.36.
Still for that read-out and setting: next, CCTCGCAGGACAACAGGAGGTCAGAGCTGCCAGA: -0.0217; ATCTCTAGATAAAAGTTCAGTGAATCCCGAGGAT: -0.00193.
Same read-out and setting: the result for CCTAGCAGGCCAGGGTCAATCAAGCATTTCGCTT reads 0.298; that for TCTTGTACATCAAAGGTTAAGAAAGCCGAAGCCT, 1.6; that for ACTATTAGTTGAGACGAGGGCAACCGTTAGGTTG, 0.0606.
On the same count and under the same terms, next, AGAATGAGGTTATTAAGATCAGGCAATTGCGGTC: 2.95; GCATATAGATAATACAAGGTGAAAGTCCGATTGT: 0.0768; GCTTGTAGATCAAGGTTAGGAAAGACTAAGCTAA: 1.45.
AGAATGATGTTATTAAGATCAGGGAATTGCGGTC: the PBM binding z-score is -0.219.
Sequence CCGACTGGGGCAAAGGTTACCATTCTCAGTACGA yielded a PBM binding z-score of 4.87.
The same measure, in the same setting: next, ATATGTAGGTTATCGGGTCATTTAGTTTGCGCAT: 7.62; TCATATAGGTAAATGCTAGGTTAAAGTCCGATCT: 3.88.

A further assay has as its system PPARg:RXRa IVT, anti-PPARg (NR concentration 270 nM, RXRa partner concentration 90 nM). The assay is described as above. The gist of the method: as §1
As to CCTCCTAGGTCATGGTCAGCTAATCTACAGTATG, the PBM binding z-score is 3.76.
Still for that read-out and setting: the result for CCAGACAGGTGAAAGGTAACACAGTCTGGTACGC reads 3.4; that for AGAACGAGGGCAATGAGTTGATAGCGCGGGTGGC, 2.39; that for ATATGTAGGTTATCGGGTCAATCAGTTTGCGCAT, 7.57.
Sequence ACAGACAGATGAGTGAAGGTAACTCAGCTGGACG returned a PBM binding z-score of 0.00181.
Regarding GCAGACAGGTGAAAAGCAGGTAACTCAGGGTGGC, the PBM binding z-score was 0.778.
The same measure, in the same setting: the result for TCGAGTAGGTTACCAAGGGGGCATTCAGCTTTCT reads 4.07; that for GCGACTGGGGCAAAGCAGGTTACCAAAAGGTTGG, 3.6; that for ATATGTAGGTTACATCCAGGTCATTCAGGCTATG, 7.59.
The same measure, in the same setting: next, CCTACTGGGCCAAATGTCATTGATTCCAATGCTC: 4.36.
Regarding ACTGTTAGTTGACTTAGGGCAACCGATACGACGC, the PBM binding z-score came to 0.607.
On the same count and under the same terms, the result for ATCTAAAGGTCGAGGTGAGTATAGAGAAAGGGAA reads 2.41.
On the same count and under the same terms, the result for CCTAGTTGGTCAAGGGCACACACGCTATAGGTAC reads 1.69.
As for TCTTGTAGATCAACAGGAGGCTAAGAAAGATCGA, the PBM binding z-score stood at 0.746.
Still for that read-out and setting: the result for TCATATAGGTAAACAGGTGAAAATCCGTAAGTTA reads 4.3; that for CGTCCAAGGTCTATGCTAGGTCAGTGAAAGCATT, 0.505.
Still for that read-out and setting: the result for CGTCCAAGGTCAAGGTCAGTGGAAGAGACTCGAA reads 4.55; that for AGAATGAGGTTATTAAGTTCAGGGAATTGCGGTC, 2.49; that for CCTTACGGGTCACTCCAGGTAATAGCATCGGAGT, 3.72.
Still for that read-out and setting: the result for ATCGAAAGGACGACGAGGTGAGTATACACCGTTT reads 0.315; that for CGTCCAAGGTCATAGGAGGTCAGTGAAGACAGAT, 4.48; that for GATACAGGGTCAAGGCCAGAGAACGCGTATTGAT, 3.9.
In turn, TCTATTAGTTGAAAGGCAACCGACGAGTCCGTTT registered a PBM binding z-score of 0.0769.
Same read-out and setting: next, CCGACTGGGGCAAAGGTTACCATCCTCAGTACGA: 5.59; TCTTGTAGATCAAGCAGGATAAGAAAGCCTGAGT: 0.265.
On the same count and under the same terms, next, AGACCGAGGGCACGCTGAGTTGATAGCAGAGTAG: 1.33; TCTAGTTGGTCACCGAGGTCACACACGACGGGTA: 4.29; CGTGCAAGGTCAGCAGGTCAGTGAAAGCGACGTG: 3.96.
Still for that read-out and setting: the result for CCTCGCAGGACAACAGGAGGTCAGAGCTGCCAGA reads 0.0775; that for ATCTCTAGATAAAAGTTCAGTGAATCCCGAGGAT, 0.486; that for CCTAGCAGGCCAGGGTCAATCAAGCATTTCGCTT, 0.837.
TCTTGTACATCAAAGGTTAAGAAAGCCGAAGCCT: the PBM binding z-score was 1.77.
The same measure, in the same setting: the result for ACTATTAGTTGAGACGAGGGCAACCGTTAGGTTG reads 0.467; that for AGAATGAGGTTATTAAGATCAGGCAATTGCGGTC, 2.56.
Still for that read-out and setting: next, GCATATAGATAATACAAGGTGAAAGTCCGATTGT: 0.523.
On the same count and under the same terms, next, GCTTGTAGATCAAGGTTAGGAAAGACTAAGCTAA: 0.637.
For AGAATGATGTTATTAAGATCAGGGAATTGCGGTC, the PBM binding z-score was 0.135.
Still for that read-out and setting: next, CCGACTGGGGCAAAGGTTACCATTCTCAGTACGA: 5.9.
Still for that read-out and setting: next, ATATGTAGGTTATCGGGTCATTTAGTTTGCGCAT: 7.25.
The same measure, in the same setting: next, TCATATAGGTAAATGCTAGGTTAAAGTCCGATCT: 2.47.

The values above are taken from the supplement of paper PMC6555819.
